Reference: ChEMBL document CHEMBL3988442, “University of Dundee, Small-Polar-MMV Screening Library” (2021)

target: Shiga toxin 2 (Escherichia coli O157:H7) (UniProt P09385+P09386); assay: E. coli 0.157:H7 Shiga Toxin SOP - stx2 screening assay; assay type: functional; parameters: scale not given: direction of the effect not stated beside the values; conditions: 30 µM

Structure (SMILES)	Percent Effect [%]
COCCN1CCN(C(=O)c2ccncc2F)Cc2cccnc21	-48.6
O=C(c1n[nH]c2c1CCN(Cc1nccs1)C2)N1CCCC1	-3.88
COCCN1CCN(Cc2noc(C3CC3)n2)CC1C (stereo not given)	-12.1
COc1cccc(N2CCN(CC(O)c3cc(C)sc3C)CC2)c1 (stereo not given)	6.38
O=C(NCCc1cccs1)[C@H]1CO[C@H]2CCNC[C@H]2C1	2.12
Cc1nn(C)c(C)c1C1COCCN1C(=O)c1cnc(N)c(Cl)c1 (stereo not given)	-23.7
Cc1nc(C2CCCN(C(=O)c3cc(Cl)c[nH]3)C2)no1 (stereo not given)	0.906
O=C(c1cccc(S(=O)(=O)NCCCc2ncc[nH]2)c1)N1CCOCC1	-13.2
CCc1ncc2c(n1)CN(Cc1nnc(C)o1)CC2	-16.2
c1cnc(-c2cnc(N3CCSCC3)nc2C2CC2)cn1	4.88
COc1ccc(NC(=O)NCC(O)c2ccc(F)cc2F)c(OC)c1 (stereo not given)	-4.16
Cc1ccc(C(=O)N2CCn3cc(CN4CCCCC4)nc3C2)o1	-27.2
CCS(=O)(=O)N1CCC(c2cc3n(n2)[C@@H](C(F)(F)F)C[C@@H](C)N3)CC1	13
CCn1cnnc1CNC(=O)N1CCOCC1	7.05
Cc1cnc(CNC(=O)NCc2cccnc2N(C)C)s1	-0.447
COCCCNC(=O)CN(C)C(=O)c1cc(C)ccc1O	14.3
CCn1cc(NC(=O)C2CCN(Cc3ccccc3C#N)CC2)cn1	-53.9
N#CC1(C(=O)N2CCN(Cc3ccon3)CC2)CCC1	3.73
CN1CC(=O)N(c2cccc(F)c2)CC12CCNC2 (stereo not given)	-4.44
Cc1cc(C)n(CC2CCCN2C(=O)c2ccc(C(N)=O)cn2)n1 (stereo not given)	-49.3

Structure (SMILES)	Percent Effect [%]
CC(NC(=O)NCCCN(C)S(C)(=O)=O)c1cccc(Cl)c1 (stereo not given)	-9.29
Cc1nc(NCCc2ccc(Cl)cc2)cc(C(=O)N2CCOCC2)n1	-64.7
Cc1nc(C)c(C(=O)NCCNc2ncccc2C#N)s1	-20.6
CC(C)c1nnc2ccc(N3CCC(C(=O)Nc4nccs4)CC3)nn12	-32.8
Cn1cc(CC(=O)N2CCC(Nc3cccnn3)CC2)c2ccccc21	-25.9
CC(C)C(Sc1nnc(C2CC2)n1C1CC1)C(=O)NCc1cccnc1 (stereo not given)	-18.2
Cc1ccc(S(=O)(=O)NC(=O)c2cccc(OCC(N)=O)c2)s1	-20.2
Cc1cc(N2CCN(CC(=O)N(C)C)CC2)nc(-c2ccncc2)n1	-5.53
CC1CN(CC(=O)Nc2nncs2)CCN1Cc1nccn1C (stereo not given)	12.1
CCc1ccc(S(=O)(=O)Nc2cn(C)cc(Br)c2=O)cc1	-8.3
c1coc(-c2noc(CN3CCC(c4ccn[nH]4)CC3)n2)c1	0.0749
CCOc1cc(C)nc(N2CCN(C(=O)c3ccc[nH]3)CC2)n1	29.4
CC(C)NC(=O)C1CN(C(=O)N2CCCC2)CC12CCOCC2 (stereo not given)	8.24
CN1CCN(Cc2ccccc2CNC(=O)c2ccc(Br)cc2)CC1	0.652
Cn1c(CN2CCCC2)nnc1C1CCCN(C(=O)C2CCOCC2)C1 (stereo not given)	-6.15
Cc1cccc(C2(NC(=O)CCN3C(=O)CCC3=O)CCCC2)c1	10.2
CN(C(=O)C1CSCN1S(=O)(=O)c1ccc(F)cc1)C1CC1 (stereo not given)	7.34
CCOc1ccc2[nH]c(=O)c(CN3CCC(O)CC3)cc2c1	-8.86
O=C(NCCn1nc2ccccn2c1=O)c1cccc2[nH]ncc12	-25.7
CCOc1ccc(N2CCCN=C2NC(=O)c2ccccc2C)cc1	-57.5
